In PubChem BioAssay:
Active and inactive are the calls of the source.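 Rule for the calls: active = at least 20% inhibition of 6-phosphogluconate dehydrogenase activity; inactive = the rest.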

Each compound was assayed against 6-phosphogluconate dehydrogenase, decarboxylating (Homo sapiens) (UniProt P52209) (assay: inhibition of human phosphogluconate dehydrogenase – biochemical, recombinant enzyme, NADPH absorbance, primary screen (AID 1159550)). Settings: recombinant 6PGD, NADPH absorbance 341 nm; at 10 µM; active compounds read high.
Sequence of 6-phosphogluconate dehydrogenase, decarboxylating (Homo sapiens) (P52209 whole entry, looked up): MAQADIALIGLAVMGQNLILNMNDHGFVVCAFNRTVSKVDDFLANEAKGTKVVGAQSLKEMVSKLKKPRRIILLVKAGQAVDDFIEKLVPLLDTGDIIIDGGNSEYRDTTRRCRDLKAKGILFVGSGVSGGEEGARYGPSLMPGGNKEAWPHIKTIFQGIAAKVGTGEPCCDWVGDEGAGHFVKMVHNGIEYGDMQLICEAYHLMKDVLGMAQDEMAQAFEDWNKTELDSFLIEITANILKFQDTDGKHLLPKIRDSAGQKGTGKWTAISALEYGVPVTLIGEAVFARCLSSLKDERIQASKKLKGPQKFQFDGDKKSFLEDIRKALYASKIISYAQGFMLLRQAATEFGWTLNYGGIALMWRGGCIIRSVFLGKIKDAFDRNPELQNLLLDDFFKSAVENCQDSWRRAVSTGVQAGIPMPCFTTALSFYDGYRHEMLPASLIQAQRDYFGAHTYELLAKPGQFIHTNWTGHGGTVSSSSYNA

inhibition, inactive:
OCCN1CCN(CCCN2c3ccccc3Sc3ccc(C(F)(F)F)cc32)CC1 10.2%
NS(=O)(=O)c1cc2c(cc1Cl)NC=NS2(=O)=O 11.5%
O=C1C(CCS(=O)c2ccccc2)C(=O)N(c2ccccc2)N1c1ccccc1 (centres undefined) -6.96%
Cc1ccc(-c2cc(C(F)(F)F)nn2-c2ccc(S(N)(=O)=O)cc2)cc1 13.7%
CN[C@H]1CC[C@@H](c2ccc(Cl)c(Cl)c2)c2ccccc21 -2.43%
Cc1ccccc1C(OCCN(C)C)c1ccccc1 (centres undefined) 5.27%
CCc1nc(N)nc(N)c1-c1ccc(Cl)cc1 5.34%
COc1cc2nc(N(C)CCCNC(=O)C3CCCO3)nc(N)c2cc1OC (centres undefined) 0.608%
CN(C)CCOC(c1ccc(Cl)cc1)c1ccccn1 (centres undefined) 8.32%
N[C@@H](C(=O)N[C@@H]1C(=O)N2C(C(=O)O)=C(Cl)CS[C@H]12)c1ccccc1 -9.98%
Nc1ncn([C@@H]2O[C@H](CO)[C@@H](O)[C@H]2O)c(=O)n1 4.17%
NCc1ccc(S(N)(=O)=O)cc1 -1.59%
Cc1ncc([N+](=O)[O-])n1CC(C)O (centres undefined) -1.51%
Cc1ccc(C)c(OCCCC(C)(C)C(=O)O)c1 -2.35%
CN1CCCC(n2nc(Cc3ccc(Cl)cc3)c3ccccc3c2=O)CC1 (centres undefined) 6.29%
NS(=O)(=O)c1cc2c(cc1C(F)(F)F)NC(Cc1ccccc1)NS2(=O)=O (centres undefined) -18.8%
COC1=CC(=O)C[C@@H](C)[C@]12Oc1c(Cl)c(OC)cc(OC)c1C2=O 1.41%
Cc1cn([C@H]2C[C@H](N=[N+]=[N-])[C@@H](CO)O2)c(=O)[nH]c1=O 13.6%
CN(CCOc1ccc(CC2SC(=O)NC2=O)cc1)c1ccccn1 (centres undefined) -0.784%
COc1ccc(OC)c(C(O)CNC(=O)CN)c1 (centres undefined) -19.4%
OC(CCN1CCCC1)(c1ccccc1)C1CCCCC1 (centres undefined) -21.9%
NC(=O)N1c2ccccc2CC(=O)c2ccccc21 8.8%
CCCNCC(O)COc1ccccc1C(=O)CCc1ccccc1 (centres undefined) -5.6%
C/C=C/C(=O)N(CC)c1ccccc1C -11.5%
CCCCCCNC(=O)n1cc(F)c(=O)[nH]c1=O 1.06%
NC(=O)c1cnccn1 -8.25%
CN(C)CCc1c[nH]c2ccc(C[C@H]3COC(=O)N3)cc12 8.76%
COc1ccccc1OCC(O)COC(N)=O (centres undefined) -17.6%
COC(=O)Nc1nc2ccc(C(=O)c3ccccc3)cc2[nH]1 0.811%
CCn1cc(C(=O)O)c(=O)c2cc(F)c(N3CCN(C)CC3)cc21 5%
Cn1cnc([N+](=O)[O-])c1Sc1ncnc2nc[nH]c12 2.32%
c1ccc2[nH]c(-c3cscn3)nc2c1 2.18%
Cc1onc(-c2c(Cl)cccc2Cl)c1C(=O)N[C@@H]1C(=O)N2[C@@H]1SC(C)(C)[C@@H]2C(=O)O -8.13%
Clc1ccc2c(c1)C(N1CCNCC1)=Nc1ccccc1O2 -21.3%
CO[C@@]1(NC(=O)Cc2cccs2)C(=O)N2C(C(=O)O)=C(COC(N)=O)CS[C@@H]21 8.52%
CCc1cccc2c3c([nH]c12)C(CC)(CC(=O)O)OCC3 (centres undefined) -23.2%
CC(C)(C)NCC(O)COc1cccc2c1C[C@H](O)[C@H](O)C2 (some centres undefined) 6.69%
O=S(=O)(O)CCS 6.93%
O=c1[nH]cc(F)c(=O)[nH]1 -1.95%
